Measured values taken from ChEMBL document CHEMBL4513216, “Probing the Open Global Health Chemical Diversity Library for Multistage-Active Starting Points for Next-Generation Antimalarials” (ACS Infect Dis, 2020).
Hit rate of the full screen: of about 65,000 compounds, about 2,100 (3.2%) showed an effect of 50% or more. The median lay at about -52%. The list comes from a sample in which strong results are over-represented; it also holds similar structures and randomly drawn compounds.

tested on: Plasmodium falciparum; assay: Screen against P. falciparum Asexual Blood Stage (ABS), at 5uM; assay type: functional, Dd2; conditions: tested at 5 uM

SMILES | INHIBITION [%]
Cc1[nH]c2ccccc2c1-c1ccnc(NCCN2CCOCC2)n1 | 82.5
O=C(c1cccc(-n2cnnn2)c1)N1CCC2(CC1)OCCO2 | -24.5
FC(F)CNc1cnc(C2CCNCC2)cn1 | -139
CC(C)N(CCNC(=O)c1[nH]nc2ccc(I)cc12)C(C)C | 86.9
COCCN1CCO[C@H]2[C@H](OCc3cccc(C)n3)CC[C@@H]21 | -74.3
O=C(NCC1CC[C@@]2(CNCCOC2)O1)c1cccnc1 (some centres not stated) | -65.9
Cc1cccc(CN2CCN3C[C@H](Oc4cccnc4)C[C@H]3C2)n1 | -91.1
Cc1oncc1C(=O)N[C@@H]1CN(CC2CC2)C[C@@H]2CCCO[C@@H]21 | -164
COc1ccccc1CC(=O)N1CCN(Cc2ccco2)C[C@@H]1C | -101
Cc1ccc2nc(C)c(C)c(C(=O)N[C@H]3COC[C@@H]3N3CCCC3)c2c1 | -47.2
O=C(CCN1CCCC1c1cccc2c1OCCO2)N1CCCCC1 (configuration not stated) | 73.2
Cc1ccc(CN2CCC3(CC2)CCN(Cc2ccco2)CC3)cc1 | 91.7
O=C(N1CCCC1)N1C[C@@H]2CC[C@H]1CN(Cc1ccncc1)C2 | -121
CN1CCC2(CC1)C(=O)N(c1cccnc1)c1ccc(F)cc12 | 59.5
CC[C@H](C)[C@@H](CO)NC(C)Cc1ccccc1F (some centres not stated) | 49.7
CCNC(=O)NC[C@H]1C[C@@H]2CCN1C[C@@H]2c1cc(-c2cccs2)nn1C | -58.2
CCc1cc(N2CCN3CCCCC3C2)n2nccc2n1 (configuration not stated) | 6.52
Cc1noc(C)c1CN1CCCC2(CCN(C(=O)C3CC3)C2)C1 (configuration not stated) | 12.9
CC(C)S(=O)(=O)N1C[C@@H](c2ccccc2)[C@H]2[C@H]1CCCCCN2C | 20.4
O=C(Cc1cnccn1)N1C[C@@H]2CC[C@H]1CN(Cc1cscn1)C2 | -120
COCCN1CCC2(CC1)C(=O)Nc1ccc(C(=O)NC(C)C)cc12 | -102
N#Cc1ccc(NC2CCN(c3ncccn3)CC2)cc1C(F)(F)F | 5.54
CN(Cc1n[nH]c2c1CCCC2)c1nc(C2CC2)nc2c1CCNCC2 | 89.5
CN(C)C(=O)CN1CCN(C(=O)Cc2csc(-c3ncccn3)n2)CC1 | 6.7
CO[C@H]1COCCN(Cc2c[nH]c3ccccc23)C1 | -48.4
CC(C)(O)CNc1ccc(C#N)c(C(F)(F)F)c1 | -74.3

SMILES | INHIBITION [%]
O[C@]12CCNC[C@H]1CN(c1ncccc1Cl)CC2 | -135
CN1CCN([C@@H]2CN(C(=O)Cc3ccsc3)[C@@H]3CCCO[C@H]23)CC1 | -66.9
COc1ncc(-c2cc(NC3CCCC3)nc3[nH]ccc23)c(OC)n1 | 74
COc1cc(C(=O)NCC2(N(C)C)CCN(C)CC2)c2ccccc2n1 | 73.6
CN1CCC(n2cc3nc(N)[nH]cc-3c2=O)CC1 | -44.7
Cc1ccc(CN2C[C@@H]3CN(c4ncc(F)cn4)C[C@@H]3C2)cc1 | -37
c1cncc(CN2CCN3C[C@H](Oc4cncnc4)C[C@H]3C2)c1 | -155
Cc1cccc(C)c1Nc1noc2c1CN(C(=O)c1c[nH]nc1C)CC2 | 93
O=C(c1scc2c1OCCO2)N1CCOC(CCc2ccccc2)C1 (configuration not stated) | 88.7
c1cnc(N2CCOCC3(CCCN(Cc4cccs4)C3)C2)nc1 (configuration not stated) | -15.6
Cc1ccc(N2CCO[C@H]3CN(Cc4nccs4)C[C@H]32)nn1 | -168
C[C@@H]1C[C@H]2CN(Cc3nccs3)C[C@H]2O1 | -77.8
CCO[C@@H]1CC[C@H]2[C@H]1OCCN2CC1CCC1 | -47.6
O=C(c1ccco1)N1CCO[C@@H]2CNCC[C@@H]2C1 | -138
Cc1ccccc1CNC(Cn1cncn1)c1ccccc1 (configuration not stated) | -47.8
Fc1cnc(N2CCCC3(CCN(Cc4ccco4)C3)C2)nc1 (configuration not stated) | 78.2
COc1ccc(NC(=O)CCN2CC=C(c3cnn(C)c3)CC2)cc1Cl | 67.2
CCc1ccc(CNCC2CCN(CCO)CC2)cc1 | 84.2
CCOc1cccc(C(C)NC(=O)N2CCC3(CC2)OCCO3)c1 (configuration not stated) | -117
Cc1nc(NCC23CCCN2CCC3)cc(C2CCCNC2)n1 (configuration not stated) | -54.3
c1cnc(NC[C@H]2OC[C@@H]3CCN(Cc4ccsc4)C[C@@H]32)nc1 | -30.5
FC(F)(F)c1cccc(C2(CNCc3cc[nH]c3)CCOCC2)c1 | 75.1
Cc1n[nH]c2c1C(c1cc(F)cc(F)c1)SCC(=O)N2 (configuration not stated) | -23.5
Cc1[nH]c2c(F)cccc2c1CC(=O)N1CCN(C2CCSCC2)CC1 | -8.93
CN1C[C@H]2N(c3ncccn3)CCC[C@@]2(C(=O)NCC2CC2)C1 | -48.6
O=C(c1cccnc1)N1CCO[C@@H]2CNC[C@@H]21 | -20.6
